This is part of a sample that, as a whole, favours compounds with a hit. Of some 83,000 tested, about 20% had one in any assay.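 In brief: 96-well plates, 48 h treatment, single concentration, percent growth endpoint.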 Unmarked numbers belong to inactive results. Activity calls are given as the source filed them.
These compounds were tested on IGROV1 ovarian (assay: NCI-60 one-dose screen, 48 h (100 = growth as untreated, 0 = no growth, -100 = all killed)). Conditions: 10 µM unless noted.
Procedure: Growth inhibition of the IGROV1 human tumor cell line is measured as a screen for anti-cancer activity. Cells are grown in 96 well plates and exposed to the test compound for 48 hours. Compounds are tested at a single concentration, which is 10^-5 M for most compounds. The reported endpoint is percent growth (GI% or GIPRCNT), where numbers from 0 - 100% represent growth inhibition, and numbers from -100% - 0 represent cell death. For example, a value of 40 represents 60% growth inhibition. A value of 0 means no net growth occurred over the course of the experiment. A value of -40 indicates 40% of cells at the beginning of the experiment died by the end of the experiment. A value of -100 means all cells are dead at the end of the experiment.
NCI-60 Human Tumor Cell Lines Screen was performed using the standard one-dose NCI protocol, which is described in more detail at https://dtp.cancer.gov/discovery_development/nci-60/default.htm.
Compounds with GIPRCNT values below 10 were considered active. Activity score was based on GIPRCNT using the following formula: […]
Score is 0 for GIPRCNT values of 100 or above, 50 for GIPRCNT values of 0, and 100 for GIPRCNT values of -100.
COc1ccc(-c2cc(-c3ccc(OC)cc3)c3sc(=O)[nH]c3n2)cc1 showed a growth of 84.4%.
CCCCCCCOc1cccc(/C=C2\N=C3SCCCN3C2=O)c1 showed a growth of 98.7%.
For COc1ccc(CNc2c3ccccc3nc3ccc(OC)cc23)cc1, the growth was 11.2%.
In the case of NC(=S)N1N=C(c2ccc(Cl)cc2)CC1c1cc2ccccc2[nH]c1=O (stereo not given), the growth is reported as 101%.
In the case of COc1cc(C2CC(c3cccc(Nc4ccnc5cc(Cl)ccc45)c3)=NN2C=O)cc(OC)c1OC (stereo not given), the growth is reported as 40.6%.
CC1=C(O)C(=O)CC1 gave a growth of 107%.
O=C(C(=O)N1CCCC1)c1cn(CCCn2cc(C(=O)C(=O)N3CCCC3)c3cc(Br)ccc32)c2ccc(Br)cc12 showed a growth of 67.9%.
COC(=O)OC1C(O[C@H]2C[C@H]3[C@@H]4CC=C5C[C@@H](O)CC[C@]5(C)[C@H]4CC[C@]3(C)[C@H]2[C@H](C)C(=O)CCC(C)C)OCC(O)C1OC1OCC(O)C(O)C1OC(=O)c1ccc(OC)cc1 (stereo not given in full) showed a growth of 29.5%.
Compound O=C(CC(=O)c1ccccc1F)Nc1ccc([N+](=O)[O-])cc1 has a growth of 97.9%.
Compound CCn1c(=O)c(C(=O)NCCCO)c(O)c2ccccc21 has a growth of 108%.
Work on COc1cc2ncnc(Nc3ccc(S(=O)(=O)Nc4nccs4)cc3)c2cc1OCCCN1CCOCC1 yielded a growth of 106%.
Work on COc1cc2c(c(OC)c1O)C(=O)C(OC)C(c1ccc(O)c(O)c1)O2 (stereo not given) yielded a growth of 14.1%.
With CC(=O)N1N=C(C2C(=O)N(C)C(=O)N(C)C2=O)CC1c1ccccc1C(=O)O (stereo not given) the growth was 112%.
In the case of O=[N+]([O-])c1ccc(N/N=C\c2ccc(O)cc2O)nc1, the growth is reported as 28.7%.
O=S(=O)(Nc1ccc2ccccc2c1)N1CCCCC1 was tested, and the growth was 36.3%.
In the case of COc1ccc(-c2cnnn2-c2nonc2-n2cccc2)cc1, the growth is reported as 28.9%.
Compound O/N=C/c1ccncc1 has a growth of 114%.
With COc1ccc(C2=NNC(c3ccc(Oc4nc5c(c(=O)n(C)c(=O)n5C)n4C)c(OC)c3)C2)cc1 (stereo not given) the growth was 105%.
COc1cc2ncnc(Nc3ccc(S(=O)(=O)Nc4cc(C)on4)cc3)c2cc1OCCCN1CCN(c2ccc([N+](=O)[O-])cc2)CC1 gave a growth of 108%.
With O=C(Nc1ccc(Br)cc1)Nc1cccc(Br)c1 the growth was 25.5%.
CC(C)(C)c1cc(C[P+](c2ccccc2)(c2ccccc2)c2ccccc2)cc(C(C)(C)C)c1O was tested, and the growth was 12.1%.
OC(COCc1ccccc1)COCc1ccccc1 showed a growth of 108%.
In the case of Cc1cccc(/C=N/n2c(-c3ccc(Cl)cc3)nc3c(Br)cc(Br)cc3c2=O)c1, the growth is reported as 31.9%.
With C=C1C(=O)O[C@H]2[C@H]1CC/C(COC(=O)NCc1cccc(OC)c1)=C\CC[C@@]1(C)O[C@@H]21 the growth was 32.8%.
Work on CS(=O)(=O)c1ccc(C(=O)N2N=C(c3ccccc3)CC2c2ccc3c(c2)OCO3)cc1 (stereo not given) yielded a growth of 96.2%.
Brc1ccsc1Br gave a growth of 103%.
With O=C(Nc1ccc(Br)cc1)c1ccc(Cl)c(Cl)c1 the growth was 66.7%.
With Cc1nn(-c2ccccc2)c2nc3c(nc12)C1=NCCN1C(c1ccc(Cl)cc1)N3 (stereo not given) the growth was 88.8%.
For O=C(Nc1ccncc1)C(=O)c1cn(S(=O)(=O)c2cccc(Cl)c2F)c2ccccc12, the growth was 70.9%.
Work on COc1ccc(Cl)cc1Nc1nc(C(F)(F)F)ccc1C(=O)NN yielded a growth of 30.3%.
In the case of COc1cnc2c(c1)C(=O)c1c-2n(CCCN2CCCC2)c(=O)c2cc(Cl)ccc12, the growth is reported as 39.4%.
In the case of CCN(C(=O)CCl)C(C)(C)C(SSSC(c1ccc(Cl)cc1)C(C)(C)N(CC)C(=O)CCl)c1ccc(Cl)cc1 (stereo not given), the growth is reported as 74.3%.
With CCN(CC)c1cc(C)c(Cc2c(OC)ccc3ccccc23)cc1C the growth was 88.6%.
CN1C2CCC1/C(=C\c1ccc(Cl)cc1)C(=O)/C2=C/c1ccc(Cl)cc1 showed a growth of 68.8%.
Compound COc1cccc(-c2nc3sccn3c2-c2ccnc(NCCN3CCCNS3(=O)=O)n2)c1 has a growth of 75%.
In the case of CCCCCCCC/C=C/CCCCCCCC1=NC(C)(C)CN1C(C)C, the growth is reported as -29.9% (active).
CC(C)(C)OC(=O)N1CCCN(CCNc2nccc(-c3c(-c4cccc(O)c4)nc4sccn34)n2)S1(=O)=O showed a growth of 79.5%.
For COc1ccc(/C(C)=N/NC(=O)c2ccc(S(C)(=O)=O)cc2)cc1OC, the growth was 109%.
CC(C)C/C=C/C=C/C(=O)N[C@@H](CC(N)=O)C(=O)N[C@@H]1C(=O)N[C@H](c2ccc(O)cc2)C(=O)N[C@H](CCCN)C(=O)N[C@H]([C@@H](C)O)C(=O)N[C@H](c2ccc(O)cc2)C(=O)N[C@H](c2ccc(O)cc2)C(=O)N[C@H]([C@H](C)O)C(=O)N[C@H](Cc2ccccc2)C(=O)N[C@H](CCCN)C(=O)N[C@H](c2ccc(O[C@H]3O[C@@H](CO)[C@@H](O)[C@@H](O)[C@H]3O[C@@H]3O[C@H](CO)[C@H](O)[C@H](O)[C@@H]3O)cc2)C(=O)N[C@H]([C@H](C)O)C(=O)N[C@H](c2ccc(O)cc2)C(=O)NCC(=O)N[C@H](CC(C)C)C(=O)N[C@H](C)C(=O)N[C@H](c2ccc(O)c(Cl)c2)C(=O)O[C@@H]1C(N)=O gave a growth of 96.6%.
COc1cccc(N2CCN(c3ncnc4cc[nH]c34)CC2)c1 gave a growth of 85.4%.

From PubChem BioAssay (NCI)
